Laboratory results from PubChem BioAssay AID1159580 (chemical genetic matrix, 2015).
Hit rate of the full screen: of about 5,500 compounds, about 2,000 (36%) were called active. Inconclusive results (about 18%) are left out. No stated cut-off is given here; in the data, active means normalized growth mostly below about 0.91 (no sharp cut-off); inconclusive means no clear call, values can overlap the other calls; inactive means mostly above about 0.92. The list shows a part of the results.

Assay: chemical genetic growth profiling, strain panel (AID 1159580);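 further: tested at 20 µM; growth read once vehicle control cultures reached saturation at 30 °C; 1 = growth at the plate median or of vehicle wells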
Conditions: growth OD

Measured: normalized growth

N#CC1COc2ccccc2O1 (centres undefined)
inactive: S. cerevisiae deletion strains, locus YAL013W, strain DEP1, stronger effect = lower value 1.01 | S. cerevisiae deletion strains, locus YBR229C, strain ROT2, stronger effect = lower value 0.993 | S. cerevisiae deletion strains, locus YDL101C, strain DUN1, stronger effect = lower value 1.01 | S. cerevisiae deletion strains, locus YDR150W, strain NUM1, stronger effect = lower value 1.03 | S. cerevisiae deletion strains, locus YEL061C, strain CIN8, stronger effect = lower value 1.01 | S. cerevisiae deletion strains, locus YGR078C, strain PAC10, stronger effect = lower value 0.999 | S. cerevisiae deletion strains, locus YGR229C, strain SMI1, stronger effect = lower value 0.999 | S. cerevisiae deletion strains, locus YHR030C, strain SLT2, stronger effect = lower value 1.03 | S. cerevisiae deletion strains, locus YHR087W, strain rtc3, stronger effect = lower value 0.989 | S. cerevisiae deletion strains, locus YJR043C, strain POL32, stronger effect = lower value 1.03 | S. cerevisiae deletion strains, locus YJR075W, strain HOC1, stronger effect = lower value 0.973 | S. cerevisiae deletion strains, locus YKL190W, strain CNB1, stronger effect = lower value 1.02 | S. cerevisiae deletion strains, locus YLR039C, strain RIC1, stronger effect = lower value 1 | S. cerevisiae deletion strains, locus YLR058C, strain SHM2 (second series), stronger effect = lower value 0.994 | S. cerevisiae deletion strains, locus YLR085C, strain ARP6, stronger effect = lower value 1.01 | S. cerevisiae deletion strains, locus YLR262C, strain YPT6, stronger effect = lower value 0.997 | S. cerevisiae deletion strains, locus YML094W, strain GIM5, stronger effect = lower value 1.01 | S. cerevisiae deletion strains, locus YMR219W, strain ESC1, stronger effect = lower value 0.999 | S. cerevisiae deletion strains, locus YMR263W, strain SAP30, stronger effect = lower value 1.03 | S. cerevisiae deletion strains, locus YMR307W, strain GAS1, stronger effect = lower value 1.1 | S. cerevisiae deletion strains, locus YNL153C, strain GIM3, stronger effect = lower value 0.996 | S. cerevisiae deletion strains, locus YNL298W, strain CLA4 (second series), stronger effect = lower value 1.04 | S. cerevisiae deletion strains, locus YNL322C, strain KRE1, stronger effect = lower value 0.984 | S. cerevisiae deletion strains, locus YNR030W, strain Alg12, stronger effect = lower value 1.01 | S. cerevisiae deletion strains, locus YPL055C, strain LGE1, stronger effect = lower value 1.13 | S. cerevisiae deletion strains, locus YPL241C, strain CIN2, stronger effect = lower value 0.998 | S. cerevisiae deletion strains, locus YPR135W, strain CTF4, stronger effect = lower value 1.04 | S. cerevisiae strains, strain wild type, stronger effect = lower value 1.01

S=c1ccss1
inactive: S. cerevisiae deletion strains, locus YAL030W, strain snc1, stronger effect = lower value 0.997 | S. cerevisiae deletion strains, locus YBL061C, strain skt5, stronger effect = lower value 0.989 | S. cerevisiae deletion strains, locus YBR009C, strain hhf1, stronger effect = lower value 0.915 | S. cerevisiae deletion strains, locus YBR023C, strain chs3, stronger effect = lower value 0.972 | S. cerevisiae deletion strains, locus YBR171W, strain sec66, stronger effect = lower value 0.994 | S. cerevisiae deletion strains, locus YBR279W, strain paf1, stronger effect = lower value 0.948 | S. cerevisiae deletion strains, locus YCL011C, strain gbp2, stronger effect = lower value 0.916 | S. cerevisiae deletion strains, locus YCL016C, strain dcc1, stronger effect = lower value 0.977 | S. cerevisiae deletion strains, locus YCL069W, strain vba3, stronger effect = lower value 1 | S. cerevisiae deletion strains, locus YCR088W, strain abp1, stronger effect = lower value 1 | S. cerevisiae deletion strains, locus YDL005C, strain med2, stronger effect = lower value 0.987 | S. cerevisiae deletion strains, locus YDL040C, strain nat1, stronger effect = lower value 0.985 | S. cerevisiae deletion strains, locus YDR001C, strain nth1, stronger effect = lower value 1 | S. cerevisiae deletion strains, locus YDR159W, strain sac3, stronger effect = lower value 1.06 | S. cerevisiae deletion strains, locus YDR195W, strain ref2 1.1 | S. cerevisiae deletion strains, locus YDR297W, strain sur2, stronger effect = lower value 0.993 | S. cerevisiae deletion strains, locus YDR334W, strain swr1, stronger effect = lower value 0.931 | S. cerevisiae deletion strains, locus YDR335W, strain msn5, stronger effect = lower value 0.992 | S. cerevisiae deletion strains, locus YDR392W, strain spt3, stronger effect = lower value 1.02 | S. cerevisiae deletion strains, locus YEL003W, strain gim4, stronger effect = lower value 1.01 | S. cerevisiae deletion strains, locus YEL037C, strain rad23, stronger effect = lower value 0.984 | S. cerevisiae deletion strains, locus YEL061C, strain CIN8 (second series), stronger effect = lower value 1.01 | S. cerevisiae deletion strains, locus YER015W, strain faa2, stronger effect = lower value 0.984 | S. cerevisiae deletion strains, locus YER016W, strain bim1, stronger effect = lower value 0.984 | S. cerevisiae deletion strains, locus YER111C, strain swi4, stronger effect = lower value 1.01 | S. cerevisiae deletion strains, locus YER155C, strain BEM2 (second series), stronger effect = lower value 0.979 | S. cerevisiae deletion strains, locus YGL167C, strain pmr1, stronger effect = lower value 1 | S. cerevisiae deletion strains, locus YGL173C, strain kem1, stronger effect = lower value 0.926 | S. cerevisiae deletion strains, locus YGL227W, strain vid30, stronger effect = lower value 1.01 | S. cerevisiae deletion strains, locus YGL240W, strain doc1, stronger effect = lower value 0.96 | S. cerevisiae deletion strains, locus YHR027C, strain rpn1, stronger effect = lower value 0.943 | S. cerevisiae deletion strains, locus YHR142W, strain chs7, stronger effect = lower value 0.94 | S. cerevisiae deletion strains, locus YJL092W, strain hpr5, stronger effect = lower value 0.991 | S. cerevisiae deletion strains, locus YJL095W, strain BCK1 (second series), stronger effect = lower value 0.99 | S. cerevisiae deletion strains, locus YJL115W, strain asf1, stronger effect = lower value 0.994 | S. cerevisiae deletion strains, locus YJL129C, strain trk1, stronger effect = lower value 0.927 | S. cerevisiae deletion strains, locus YJL154C, strain vps35, stronger effect = lower value 0.997 | S. cerevisiae deletion strains, locus YJL164C, strain tpk1, stronger effect = lower value 0.956 | S. cerevisiae deletion strains, locus YJL166W, strain qcr8, stronger effect = lower value 0.914 | S. cerevisiae deletion strains, locus YJL187C, strain SWE1, stronger effect = lower value 0.965 | S. cerevisiae deletion strains, locus YKL160W, strain elf1, stronger effect = lower value 0.947 | S. cerevisiae deletion strains, locus YKR026C, strain gcn3, stronger effect = lower value 0.993 | S. cerevisiae deletion strains, locus YKR091W, strain srl3, stronger effect = lower value 0.992 | S. cerevisiae deletion strains, locus YLL001W, strain dnm1, stronger effect = lower value 0.939 | S. cerevisiae deletion strains, locus YLL026W, stronger effect = lower value 0.967 | S. cerevisiae deletion strains, locus YLL041C, strain sdh2, stronger effect = lower value 1 | S. cerevisiae deletion strains, locus YLR027C, strain aat2, stronger effect = lower value 0.943 | S. cerevisiae deletion strains, locus YLR221C, strain rsa3, stronger effect = lower value 0.924 | S. cerevisiae deletion strains, locus YLR258W, strain gsy2, stronger effect = lower value 0.965 | S. cerevisiae deletion strains, locus YLR262C, strain YPT6 (second series), stronger effect = lower value 0.866 | S. cerevisiae deletion strains, locus YLR320W, strain mms22, stronger effect = lower value 0.939 | S. cerevisiae deletion strains, locus YLR342W, strain FKS1, stronger effect = lower value 0.973 | S. cerevisiae deletion strains, locus YLR370C, strain arc18, stronger effect = lower value 0.929 | S. cerevisiae deletion strains, locus YLR384C, strain iki3, stronger effect = lower value 0.996 | S. cerevisiae deletion strains, locus YML120C, strain ndi1, stronger effect = lower value 1.02 | S. cerevisiae deletion strains, locus YMR058W, strain fet3, stronger effect = lower value 0.962 | S. cerevisiae deletion strains, locus YMR125W, strain sto1, stronger effect = lower value 1.04 | S. cerevisiae deletion strains, locus YMR129W, stronger effect = lower value 0.984 | S. cerevisiae deletion strains, locus YMR205C, strain PFK2, stronger effect = lower value 0.935 | S. cerevisiae deletion strains, locus YMR231W, strain pep5, stronger effect = lower value 0.995 | S. cerevisiae deletion strains, locus YNL071W, strain lat1, stronger effect = lower value 0.922 | S. cerevisiae deletion strains, locus YNL209W, strain ssb2, stronger effect = lower value 0.981 | S. cerevisiae deletion strains, locus YNL248C, strain rpa49, stronger effect = lower value 1.01 | S. cerevisiae deletion strains, locus YNL322C, strain KRE1 (second series), stronger effect = lower value 0.99 | S. cerevisiae deletion strains, locus YNR049C, strain mso1, stronger effect = lower value 1 | S. cerevisiae deletion strains, locus YOR001W, strain rrp6, stronger effect = lower value 0.98 | S. cerevisiae deletion strains, locus YOR080W, strain dia2, stronger effect = lower value 1 | S. cerevisiae deletion strains, locus YOR265W, strain rbl2, stronger effect = lower value 0.992 | S. cerevisiae deletion strains, locus YOR290C, strain snf2, stronger effect = lower value 0.866 | S. cerevisiae deletion strains, locus YPL106C, strain sse1, stronger effect = lower value 0.958 | S. cerevisiae deletion strains, locus YPL240C, strain hsp82, stronger effect = lower value 0.986
active: S. cerevisiae deletion strains, locus YAL021C, strain ccr4, stronger effect = lower value 0.679 | S. cerevisiae deletion strains, locus YAL026C, strain drs2, stronger effect = lower value 0.779 | S. cerevisiae deletion strains, locus YBR231C, strain swc5, stronger effect = lower value 0.895 | S. cerevisiae deletion strains, locus YDR069C, strain doa4, stronger effect = lower value 0.835 | S. cerevisiae deletion strains, locus YDR137W, strain rgp1, stronger effect = lower value 0.805 | S. cerevisiae deletion strains, locus YFR010W, strain ubp6, stronger effect = lower value 0.839 | S. cerevisiae deletion strains, locus YGL253W, strain hxk2, stronger effect = lower value 0.818 | S. cerevisiae deletion strains, locus YHR013C, strain ard1, stronger effect = lower value 0.77 | S. cerevisiae deletion strains, locus YLR357W, strain rsc2, stronger effect = lower value 0.807 | S. cerevisiae deletion strains, locus YOR070C, strain gyp1, stronger effect = lower value 0.911 | S. cerevisiae deletion strains, locus YOR083W, strain WHI5, stronger effect = lower value 0.857 | S. cerevisiae deletion strains, locus YOR106W, strain vam3, stronger effect = lower value 0.646 | S. cerevisiae deletion strains, locus YOR270C, strain vph1, stronger effect = lower value 0.423 | S. cerevisiae deletion strains, locus YPL051W, strain arl3, stronger effect = lower value 0.904 | S. cerevisiae deletion strains, locus YPL078C, strain atp4, stronger effect = lower value 0.872
